# Screening results from PubChem.
# Only some compounds are listed: those with a hit (about 2.4% of all), similar ones and a draw of the others.
# Pf gamet viab: kills late stage P. falciparum gametocytes; P. falciparum stage V gametocytes, ATP luminescence, 24 h; inhibition, % at 10.9 µM; hit rate 0.065% among 150,000;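 active = inhibition above the mean plus 3 SD of compounds within the control limits, set per campaign, cut at about 38% in these data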;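 note: 0% = DMSO wells and 100% = medium only without gametocytes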
# MEKK2wt PB1 HTS: raises or lowers MEK5 binding to wildtype human MEKK2 PB1 domain. bead flow cytometry, Alexa488-MEK5 binding to MEKK2 WT; actives lie on both sides. AID 1531. hit rate 1.1% among 290,000. binding response (% of control), % at 10 µM; in the data active = binding response below about 67% or above about 130%
# MEKK2 mut-MEK5: signal of MEK5 binding to mutant human MEKK2 PB1 domain; bead flow cytometry, Alexa488-MEK5 binding to MEKK2 mutant; percent response, % at 10 µM; hit rate 0.35% among 290,000; AID 1530; in the data active = percent response above about 24%, passing the limit was not always enough
# Arbovirus anti: blocks arbovirus infection; arbovirus infection cell-based antiviral screen; inhibition, % at 10 µM; hit rate 0.37% among 200,000; in the data active = inhibition above about 30%
# MEKK3 PB1 HTS: modulators (inhibitors or enhancers) of MEK5 binding to human MEKK3 PB1 domain | Q99759 | bead-based flow cytometry, Alexa488-MEK5 binding to MEKK3; actives lie on both sides; 0 = blocked by unlabeled MEK5, 100 = vehicle | binding response (% of control), % at 10 µM | hit rate 1.4% among 290,000;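 active = binding response more than 3 SD above or below the average of its plate-row segment, actives on both sides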;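 note: Alexa488 bead fluorescence after subtracting the streptavidin-only scavenger bead signal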
# Target sequence (Q99759 whole entry, looked up, the tested form may be a part): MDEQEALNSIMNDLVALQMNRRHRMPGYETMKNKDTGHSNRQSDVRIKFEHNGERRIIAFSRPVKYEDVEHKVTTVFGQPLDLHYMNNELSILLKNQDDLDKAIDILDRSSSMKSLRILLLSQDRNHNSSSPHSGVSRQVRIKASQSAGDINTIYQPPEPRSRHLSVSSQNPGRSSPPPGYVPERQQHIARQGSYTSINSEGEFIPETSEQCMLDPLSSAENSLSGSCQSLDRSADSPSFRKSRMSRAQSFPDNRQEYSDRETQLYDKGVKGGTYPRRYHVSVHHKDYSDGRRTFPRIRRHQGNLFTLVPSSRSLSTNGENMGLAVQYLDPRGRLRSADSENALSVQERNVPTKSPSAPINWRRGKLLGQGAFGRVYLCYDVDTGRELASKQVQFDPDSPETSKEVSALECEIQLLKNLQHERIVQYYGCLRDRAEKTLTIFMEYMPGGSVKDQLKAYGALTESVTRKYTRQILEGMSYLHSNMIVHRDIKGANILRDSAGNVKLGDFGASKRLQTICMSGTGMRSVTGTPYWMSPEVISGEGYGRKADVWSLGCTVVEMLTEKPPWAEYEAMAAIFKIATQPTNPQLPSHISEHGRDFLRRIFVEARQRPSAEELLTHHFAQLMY
# MEKK2wt confirm: raises or lowers MEK5 binding to wildtype human MEKK2, retest; binding response (% of control), % at 10 µM; hit rate 2.4% among 5,900; shares compounds with MEKK3 PB1 HTS; bead flow cytometry, Alexa488-MEK5 binding to MEKK2 WT; actives lie on both sides; in the data active = binding response below about 16% or above about 210%; inactive = in between
# MEKK2mut-MEK5: signal of MEK5 binding to mutant human MEKK2, retest; shares compounds with MEKK3 PB1 HTS; bead flow cytometry, Alexa488-MEK5 binding to MEKK2 mutant; percent response, % at 10 µM; hit rate 2% among 5,900; AID 1893; in the data active = percent response mostly above about 71%, no sharp cut-off; inactive = mostly below about 38%;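 note: higher means compound restores mutant binding toward wildtype level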
# MEKK3 confirm: confirmation of inhibitors of MEK5 binding to human MEKK3. bead flow cytometry, Alexa488-MEK5 binding to MEKK3; hits give low values. hit rate 1.8% among 5,900. shares compounds with MEKK3 PB1 HTS. binding response (% of control), % at 10 µM. AID 1894;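 active = binding response below 72% of control, or above a set upper limit, though filed actives all read lower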;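 note: 100% = DMSO only wells and 0% = binding blocked by excess unlabeled MEK5; lower values mean stronger disruption of MEK5 binding to MEKK3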
# Starred values were filed as active, the others as inactive; x = no result shown; [ ] = another dose, or the depositor's remark.
SMILES,Pf gamet viab,MEKK2wt PB1 HTS,MEKK2 mut-MEK5,Arbovirus anti,MEKK3 PB1 HTS,MEKK2wt confirm,MEKK2mut-MEK5,MEKK3 confirm
CCN(CC)Cc1c(O)c(Cl)cc2c3c(c(=O)oc12)CCCC3,x,97.0,0.0,19.0,100.0,x,x,x
Cc1cc2ccccc2n1CCNC(=O)COc1ccccc1,x,33.0*[inhibitor],-27.0,2.8,58.0*[inhibitor],65.0,-16.0,88.0
Cc1ccc(CN2CCC(c3cc(-c4ccc(Cl)cc4)n[nH]3)CC2)cc1,x,167.0*,27.0*,x,106.0,155.0,32.0,109.0
COc1ccc(C(=O)NN/C(C)=C/C(=O)C(F)(F)C(F)(F)C(F)(F)F)cc1,-8.6,102.0,-1.0,85.0*,130.0*,95.0,-2.0,99.0
Cc1ccc(C)c(NC(=O)C(=O)NCCc2c[nH]c3ccccc23)c1,-1.2,35.0*[inhibitor],-16.0,-0.3,34.0*[inhibitor],102.0,2.0,107.0
Cc1ccc(Nc2c(-c3ccccc3O)nc3cnccn23)cc1,13.5,97.0,-3.0,-10.5,110.0,x,x,x
O=C(Cc1coc2ccc3ccccc3c12)NC1CCCc2ccccc21 (centres undefined),-4.2,106.0,1.0,-5.8,135.0*,97.0,-9.0,95.0
CC(C)=C(NC(=O)c1ccccc1)C(=O)N/N=C/c1ccc(O)cc1,x,19.0*[inhibitor],0.0,-2.7,100.0,101.0,2.0,100.0
CS(=O)(=O)Nc1cccc(C2=NN(C(=O)CCCC(=O)O)C(c3cccs3)C2)c1 (centres undefined),x,97.0,0.0,x,98.0,x,x,x
Cc1ncc([N+](=O)[O-])n1CC(=O)Nc1ccccc1,x,102.0,-1.0,7.9,106.0,x,x,x
CCNS(=O)(=O)c1ccc(CCC(=O)N2CCC(C)CC2)cc1,x,104.0,2.0,x,102.0,x,x,x
CC1=C(CC[C@@H](C)CO)OC2CC3C4CCC5CC(O)CCC5(C)C4CC(=O)C3(C)C12 (some centres undefined),x,102.0,3.0,x,104.0,x,x,x
Cc1ccc2c(c1)nnn2C1CCN(CC(=O)c2ccc(Cl)cc2)CC1,x,120.0,5.0,6.6,129.0*,102.0,4.0,101.0
O=C(NCCc1c[nH]c2ccccc12)c1cncc(Br)c1,-9.7,107.0,5.0,2.6,104.0,x,x,x
Cc1nc2cc(C(=O)NCc3ccc4c(c3)OCO4)ccc2n1-c1ccc(Br)cc1,x,92.0,-2.0,-25.0,65.0*[inhibitor],98.0,3.0,96.0
CCOc1ccccc1N1CCN(C(=S)NCc2ccco2)CC1,-11.4,92.0,-1.0,1.5,64.0*[inhibitor],107.0,5.0,107.0
CC1CCN(S(=O)(=O)c2nnc(NC(=O)c3ccccc3Br)s2)CC1,x,103.0,5.0,x,99.0,x,x,x
CCOC(=O)c1ccc(-c2ccc(/C=N/NC(=O)CN(c3ccccc3Cl)S(C)(=O)=O)o2)cc1,x,110.0,2.0,1.3,141.0*,98.0,-6.0,102.0
NC1=NC(=O)/C(=C/c2cn(CCC(=O)O)nc2-c2ccc(F)cc2)S1,11.5,111.0,1.0,-3.9,129.0*,98.0,-2.0,100.0
COc1ccc(NC(=O)NCCCN2CCC(Cc3ccccc3)CC2)cc1,-18.5,96.0,-6.0,x,90.0,x,x,x
CSCCC(NS(=O)(=O)c1ccccc1F)C(=O)Nc1cccc(C)n1 (centres undefined),x,103.0,8.0,x,100.0,x,x,x
COc1ccc(S(=O)(=O)N(Cc2ccc(OC)c(OC)c2)Cc2ccco2)cc1,20.9,96.0,-4.0,-10.0,93.0,x,x,x
CCOC(=O)C(=NC(C)C)NNc1cc(Cl)ccc1Cl,7.2,104.0,0.0,-1.4,141.0*,100.0,-1.0,100.0
Nc1ccc(Oc2ccc(Br)cc2)cc1,1.3,97.0,-1.0,-21.9,72.0*[inhibitor],104.0,4.0,103.0
CC1CN(Cc2cn(C)nc2-c2ccc(Oc3ccccc3)cc2)CCN1C (centres undefined),-28.9,172.0*,49.0,-21.7,112.0,109.0,0.0,98.0
CC(=O)Nc1ccc(C(=O)Nc2ccc(S(=O)(=O)Nc3nccc(C)n3)cc2)cc1,7.1,102.0,4.0,x,104.0,x,x,x
CN(C)CCCNc1ncnc2oc(-c3ccccc3)c(-c3ccccc3)c12,x,134.0*,19.0,x,107.0,115.0,14.0,100.0
